Assay outcomes as filed in PubChem.
BCLXL inh: inhibitors of human Bcl-xL; GST-Bcl-xL / FITC-Bim BH3 peptide fluorescence polarization; 0.7% of 320,000 active; Q07817; inhibition, % at 10.9 µM; AID 2129;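 active means inhibition above the mean of all tested compounds plus 3 SD, cutoff set per campaign, cut at about 30% in these data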;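 further: inhibitors lower millipolarization by displacing the labeled peptide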
GLD-1 TGE inh: GLD-1-TGE RNA interaction inhibition (C. elegans); Q17339; purified GLD-1 + fluorescein TGE RNA, fluorescence polarization; inhibition, % at 5.96 µM; 0.44% of 320,000 active;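 active means percent inhibition above a per-plate cutoff, the plate mean of test compounds plus 3 SD, cut at about 30% in these data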
Target sequence (Q17339 whole entry, looked up): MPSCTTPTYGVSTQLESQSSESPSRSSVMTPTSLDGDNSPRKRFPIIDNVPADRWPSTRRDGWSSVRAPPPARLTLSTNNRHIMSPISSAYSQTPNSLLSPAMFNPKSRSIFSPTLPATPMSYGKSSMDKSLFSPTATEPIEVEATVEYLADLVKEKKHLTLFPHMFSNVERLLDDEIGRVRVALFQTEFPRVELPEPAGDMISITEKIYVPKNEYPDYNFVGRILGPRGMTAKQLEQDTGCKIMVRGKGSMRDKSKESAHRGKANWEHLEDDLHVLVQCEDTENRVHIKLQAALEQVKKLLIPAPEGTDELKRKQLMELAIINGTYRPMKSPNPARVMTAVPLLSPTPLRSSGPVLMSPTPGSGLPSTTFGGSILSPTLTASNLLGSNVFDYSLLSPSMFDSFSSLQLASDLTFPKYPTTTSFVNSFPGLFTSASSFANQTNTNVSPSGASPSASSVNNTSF
LANA-H2B inh: blocks KSHV LANA binding to histone H2A/H2B. 0.6% of 320,000 active. inhibition, % (concentration not given with the values). cell-free LANA-H2A/H2B peptide, fluorescence polarization. AID 2629. Q9QR71; in the data active means inhibition mostly above about 10%, no sharp cut-off; inactive means mostly below about 6.7%
MEX-5 binding: C. elegans MEX-5 TCR-2 RNA binding activity; AID 1832; Q9XUB2; MEX-5/FITC-TCR2 RNA binding, fluorescence polarization; active compounds read low; 0.38% of 300,000 active; activity score (negative = inhibition of binding), % at 10 µM;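 active means inhibition past about -25% in most replicates, and total fluorescence under double the plate's negative control median, limit read from the data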
Yeast superoxide: caloric restriction mimetics inhibiting age-related superoxide in yeast. S. cerevisiae aged cells, superoxide DHE fluorescence; active compounds read low. superoxide response (% of plate mean), % at 10 µM. 0.18% of 330,000 active. AID 2690;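 active means superoxide response under a set limit, about three screen SD below normal, cut at about 65% in these data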;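 further: yeast aged for seven days with compound at 30 °C before DHE staining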
MCL1-BIM inh: MCL1-BIM-BH3 interaction inhibition (human); 0.68% of 320,000 active; GST-MCL1 / FITC-Bim-BH3 fluorescence polarization; inhibition, % at 10.9 µM; Q07820; AID 2057;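 active means inhibition above the mean inhibition of all tested compounds plus 3 SD, set per campaign, cut at about 40% in these data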;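 further: higher means more loss of mP so more displacement of Bim peptide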
Numbers stand for hits; n = inactive; x = not tested or not shown; + = active, no number. An excerpt weighted towards active compounds, which were near 1.9% of everything screened.

SMILES | BCLXL inh | GLD-1 TGE inh | LANA-H2B inh | MEX-5 binding | Yeast superoxide | MCL1-BIM inh
COc1cc(C)ccc1OCc1cc(C(=O)N2CCCCCC2)no1 | x | x | x | n | x | x
O=c1cc(-c2ccc(O)c(O)c2)oc2cc(O)cc(O)c12 | n | n | n | -33 | n | n
COc1cc(C(=O)Nc2nnc(Cc3ccccc3)s2)cc(OC)c1OC | x | x | n | n | n | x
COC(=O)CC1=C(C(=O)OC)C(c2cccc(OCC(N)=O)c2)C(C#N)=C(N)O1 (stereo unspecified) | 32 | n | n | n | n | n
CCCNC(=O)c1cc(Cl)c(NC(=O)C2=CSCCO2)cc1OC | n | n | n | n | n | n
COc1ccc(Cl)cc1NC(=O)C(C)OC(=O)Cn1cc(C(F)(F)F)ccc1=O (stereo unspecified) | n | n | n | x | n | n
CCCNC(=O)C(Cc1ccc(Br)cc1)NC(=O)c1ccc(C#N)cc1 (stereo unspecified) | n | n | n | x | n | n
Cn1c(SCC(=O)Nc2ccc(C(=O)O)cc2)nc2scc(-c3ccccc3Cl)c2c1=O | x | n | n | x | n | x
COc1cccc2c1nc(C)c1cc(C)oc12 | n | n | n | n | n | n
Nc1ccc(S(N)(=O)=O)cc1N | 32.9 | n | n | n | n | n
CN(c1ccc(OCC(=O)Nc2cc(Cl)ccc2C(=O)O)cc1)S(=O)(=O)c1ccc(F)cc1 | x | n | n | x | 59 | x
CC(NC(=O)CN1C(=O)NC2(CCCCCC2)C1=O)c1ccccc1 (stereo unspecified) | n | n | 78 | x | n | n
Oc1c(N=NC(=S)Nc2ccccc2F)c2ccccc2n1Cc1ccc(Cl)cc1 | n | n | 21 | n | n | n
CCOC(=O)[C@H]1[C@H]2COc3ccc(Cl)cc3[C@@H]2N2C(=O)CN(CC3CCCO3)C(=O)[C@@]12C (stereo partly specified) | n | n | n | x | n | n
COC(=O)C1C(O)C(C)C(O)C(C)(O)/C=C\C=C(/C)C(=O)Nc2c(C)c(OC(C)=O)c3c(c2O)C(=O)C(C)=C2OCOC(=C23)/C(C)=C/C(C)(O)C(O)C(C)C1O (stereo unspecified) | 49.9 | n | n | n | n | n
O=C(Oc1ccc2ccccc2c1Br)N1CCCCCC1 | n | n | n | n | n | n
COc1ccc(C(=O)CCN2CCCCCC2)cc1 | n | n | 12.2 | x | n | n
COc1ccc(-n2c(O)c(/C=N/NS(=O)(=O)c3ccc(C)c([N+](=O)[O-])c3)c3ccccc3c2=O)cc1OC | 40.9 | n | n | n | n | n
O=C(N/N=C/C=C\c1cccc([N+](=O)[O-])c1)c1ccccn1 | n | n | 61 | n | n | n
C=C[C@@H]1c2cc(C)ccc2N(S(=O)(=O)c2ccc(C)cc2)[C@H](c2ccccc2)C1(C#N)S(=O)(=O)c1ccccc1 (stereo partly specified) | x | n | n | x | n | x
CC(NC(=O)CCNC(=O)c1ccc(C(C)(C)C)cc1)c1ccccc1 (stereo unspecified) | x | n | n | x | n | x
O=C(CCN=C1NS(=O)(=O)c2ccccc21)OCc1nnc(-c2ccc([N+](=O)[O-])cc2)o1 | x | n | n | x | n | x
C/C(=N\N=C1/NC(=O)C(C)S1)c1ccc([N+](=O)[O-])cc1 (stereo unspecified) | n | n | 15.7 | n | n | n
O=c1c2ccccc2nc(/C=C/c2cccc([N+](=O)[O-])c2)n1CCO | n | n | 19.0 | n | n | n
CNC(=O)c1cn(-c2ccccc2)c(=O)c2ccccc12 | 72 | 72 | n | n | n | 41
SMILES | BCLXL inh | GLD-1 TGE inh | LANA-H2B inh | MEX-5 binding | Yeast superoxide | MCL1-BIM inh
CCC(C(=O)O)P(=O)(c1ccc(Cl)cc1)c1ccc(Cl)cc1 (stereo unspecified) | n | n | 13 | n | n | n
CC1CCc2c(sc(NC(=O)c3cccn3C)c2C(N)=O)C1 (stereo unspecified) | x | n | n | x | n | x
CCn1c(C)c(C2=CCN(S(=O)(=O)c3ccccc3)CC2)c2ccccc21 | n | 32.2 | n | n | n | n
CCOC(=O)c1nn(-c2ccccc2)c(=O)c2c(N)scc12 | n | n | n | x | n | n
Cc1ccc(CC(=O)Nc2nc3ccccc3s2)cc1 | n | n | 24 | n | n | n
O=C(N/N=C\c1cc([N+](=O)[O-])ccc1N1CCCC1)c1ccccn1 | n | n | n | -27 | n | n
Cc1ccc(NC(=O)C2CC2C)cc1S(=O)(=O)N1CCOCC1 (stereo unspecified) | n | n | n | n | n | n
Cc1cc(-c2csc(N)n2)c(C)n1CCC(C)C | n | n | 14 | n | n | n
O=C(O)c1ccc2c(c1)NC(=O)C(N1CCCC1)S2 (stereo unspecified) | 32 | n | n | n | n | 41
COc1ccc(CNC(=O)COC(=O)CCN2C(=O)C3CC=CCC3C2=O)cc1OC (stereo unspecified) | n | n | n | x | n | n
Cc1cc(SCC(=O)N(C)C2CCCCC2)nc2ccccc12 | x | n | n | x | n | x
Cc1cc(NC(=S)NC(=O)c2ccco2)c2ccccc2n1 | n | n | 17 | n | n | n
CCOC(=O)c1c(-c2ccccc2)oc2ccc(O)cc12 | n | n | n | n | n | n
COc1ccc(Br)cc1C(=O)Nc1ccc(N2CCN(S(C)(=O)=O)CC2)cc1 | n | n | n | n | n | n
Nc1cccc(C#Cc2ccc3c(c2)C(=O)/C(=C/c2ccsc2)O3)c1 | x | n | x | x | n | x
CC1CCCC(NC(=O)COC(=O)COc2cccc(F)c2)C1C (stereo unspecified) | x | n | n | x | n | x
CN1/C(=C\C=C2/SC(=S)NC2=O)C(C)(C)c2ccccc21 | 36.6 | n | n | n | n | n
CCOC(=O)C(=O)Cc1nc2ccccc2s1 | n | 46 | n | n | n | n
c1ccc(-c2nnc3n2-c2ccccc2SC3)cc1 | n | n | n | n | n | n
Cc1[nH][nH]c(=O)c1C(c1cc([N+](=O)[O-])ccc1O)c1c(C)[nH][nH]c1=O | n | n | x | -27.1 | n | n
COc1ccc(Nc2nc3ccccc3nc2-n2nc(C)cc2C)cc1 | n | n | n | n | n | n
O=C(CSc1ncnc2ccccc12)N1CCNC1=O | x | n | n | x | n | x
